Experimental data as given in PubChem BioAssay AID1476 (National Center for Advancing Translational Sciences (NCATS), 2009).
Values joined by “and” are separate entries in the source; they are usually repeats but may differ in a detail not shown here. Identical values can stand only once. About 4,500 (2.2%) of roughly 200,000 compounds were called active. Not shown: some 12% with an inconclusive outcome. The entries come from a sample that favours actives as a whole. More than one record can exist for a structure, and the calls need not agree. A number with no mark means an inactive call. The call rests on the fitted dose curve; in most records, active means well fitted inhibition curve with a large enough effect; inconclusive means small, poorly fitted or top-dose-only effect, or effect the other way; inactive means flat fitted curve, though single readings scatter.
Further: nearly all actives have a fitted effect of over 40% in size.
Potency means the concentration at half of the fitted maximal effect.

Each compound was assayed against Cruzipain (Trypanosoma cruzi) (UniProt P25779) (assay: qHTS Assay for Promiscuous and Specific Inhibitors of Cruzain (without detergent)). Conditions: purified cruzain, Z-FR-AMC fluorescence, no detergent.
Sequence of Cruzipain (Trypanosoma cruzi) (P25779 123-467 limits assumed): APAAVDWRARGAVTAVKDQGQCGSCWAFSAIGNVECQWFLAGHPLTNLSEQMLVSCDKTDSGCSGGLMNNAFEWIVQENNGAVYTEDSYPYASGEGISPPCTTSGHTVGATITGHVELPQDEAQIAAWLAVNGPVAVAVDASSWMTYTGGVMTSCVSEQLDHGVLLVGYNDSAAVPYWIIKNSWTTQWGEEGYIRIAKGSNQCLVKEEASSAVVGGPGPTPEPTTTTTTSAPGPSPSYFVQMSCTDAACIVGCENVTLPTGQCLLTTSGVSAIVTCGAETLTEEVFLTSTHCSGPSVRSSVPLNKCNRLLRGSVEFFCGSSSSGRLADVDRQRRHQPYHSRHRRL
Description: Cruzain is a cysteine protease from the tropical parasite Trypanosoma cruzi. Dual qHTS experiment was performed against the NCGC compound collection in order to 1) identify novel inhibitors of the enzyme and 2) profile the compound collection for promiscuous inhibitors operating via colloidal aggregation (by performing detergent-free and detergent-containing comparison screens). Cruzain was assayed by the use of fluorogenic coumarin-based substrate Z-FR-AMC: proteolytic cleavage releases AMC, whose fluorescence is measured at 360 nm excitation and 450 nm emission. Purified cruzain was supplied by the labs of Prof. James McKerrow and Brian Shoichet, UC San Francisco.
This assay had 0.00005% Triton X-100 concentration. See also releated assay "qHTS Assay for Promiscuous and Specific Inhibitors of Cruzain (with detergent)" with 0.01% Triton X-100.
See following references for additional details:
Assay Provider: Shoichet, Brian; University of California, San Fancisco
Screening Center PI: Austin, C.P.
Screening Center: NIH Chemical Genomics Center [NCGC]
Buffer: 100 mM Sodium Acetate, pH 5.5, 5 mM DTT, Triton X-100 concentration: 0.01%.
Buffer in columns 3 and 4 as negative control (no enzyme).
Substrate solution: 2 uM final concentration of Z-FR-AMC (catalog number I-1160, Bachem) dispensed throughout the plate.
Enzyme: 1.5 nM Cruzain final concentration in columns 1, 2, 5-48. Column 1 is neutral (100% activity). Column 2 contained titration of covalent inhibitor K11777, starting concentration 1 mM, then 1:2 dilution in duplicate).
Three uL of enzyme or buffer were dispensed to 1536-well Greiner black solid bottom plates. Compounds and controls (23 nL) were transferred via Kalypsys PinTool. The plates were incubated for 15 min at room temperature, and then 1 uL of substrate solution was added to start the reaction. The plates were immediately transferred to and read 4 times every 30 seconds for 2 min on ViewLux High-throughput CCD imager (Perkin-Elmer) using 360 nm excitation and 450 nm emission fluorescence protocol. The fluorescence intensity difference between the third and the first time points (time lapse of 60 seconds) was used to compute reaction progress.
COc1c(Cl)cc(Cl)cc1C(=O)Nc1cccc2cccnc12 gave a max response, negative = inhibition of -4.23%.
For O=C(Cc1c[nH]c2ccccc12)OCCOC(=O)Cc1c[nH]c2ccccc12, the max response, negative = inhibition was 1.16%.
For Cc1ccc(N/C=C/C(=O)c2ccccc2)cc1C, the max response, negative = inhibition was -22.6%.
With CCOC(=O)c1ccc(-c2ccc(/C=C(\C#N)C(=O)Nc3ccc(OCC)cc3)o2)cc1 the max response, negative = inhibition was -8.32%.
Work on COc1ccc(OCCCC(=O)NCCc2ccccc2)cc1 yielded a max response, negative = inhibition of -1.93%.
In the case of CC(=O)c1ccc2c(ccc3ccccc32)c1, the max response, negative = inhibition is reported as 6.49%.
In the case of CCc1nnc(NC(=O)c2cccs2)s1, the max response, negative = inhibition is reported as -8.43%.
With CCCCN(C)CCC(=O)Nc1ccc(Cl)cc1 the max response, negative = inhibition was -0.803%.
With O=C(Nc1ccc2nc(SCC(=O)N3CCCc4ccccc43)sc2c1)c1ccc(Cl)cc1 the Potency was 10 µM (active).
For Oc1ccc(O)c2c(O)cccc12, the Potency was 12.6 µM (active).
Cc1noc(C)c1COC(=O)c1cc2ccccc2cc1O was tested, and the max response, negative = inhibition was -7.72%.
With CC(C)c1ccc(Nc2nnc(SCC(=O)c3nnc(-c4ccccc4)o3)s2)cc1 the Potency was 12.6 µM (active).
Cn1c(=O)c2c(SCC(=O)N3CCc4ccccc43)nc(-c3ccc(Cl)cc3)nc2n(C)c1=O showed a max response, negative = inhibition of 16.5%.
Cc1ccc(-c2nc3ccccc3[nH]2)cc1N showed a max response, negative = inhibition of 0.934%.
Work on Cc1ccc2onc(CC(=O)N3CCN(c4ccc(Cl)cc4)CC3)c2c1 yielded a max response, negative = inhibition of 7.92%.
For Fc1ccc(-c2nn(-c3ccccc3Cl)c3c2cnc2ccccc23)cc1, the max response, negative = inhibition was 4.61%.
With COc1ccc(N2CCN(C3=NS(=O)(=O)C(c4cccc(Br)c4)=C3C)CC2)cc1 the max response, negative = inhibition was -1.42%.
CCOC(=O)c1c(C)oc2nc(C)nc(N(CC(C)C)CC(C)C)c12 was tested, and the max response, negative = inhibition was -3.29%.
In the case of COc1cc(/C=N\NC(=O)CNC(=O)c2cccc([N+](=O)[O-])c2)ccc1O, the max response, negative = inhibition is reported as 6.36%.
Compound Cc1ccc(CNC(=O)CCc2c(C)nn(-c3ccc(N4CCCC4)nn3)c2C)cc1 has a max response, negative = inhibition of -1.47%.
Cc1ccc(-c2cc(C(=O)N/N=C/C=C/c3ccco3)c3ccccc3n2)cc1C was tested, and the Potency was 25.1 µM (active).
For CCOC(=O)c1c(NC(=S)NC(=O)c2ccco2)sc2c1CCCC2, the Potency was 12.6 µM (active).
CCN(CC)C(=O)CSc1nc2ccccc2o1 was tested, and the Potency was 3.16 µM (active).
CCOc1ccc(NC(=O)C(=O)NCCc2csc3nc(-c4ccccc4F)nn23)cc1 showed a max response, negative = inhibition of -1.02%.
Work on Cc1ccc(S(=O)(=O)N2CCC(Oc3ccc(-n4cnnn4)cc3)CC2)cc1 yielded a max response, negative = inhibition of 8.75%.
Compound Cc1ccc(-c2csc(NC(=O)c3cccs3)n2)cc1 has a max response, negative = inhibition of 7.26%.
Cc1cccc(C)c1NC(=O)CSc1ccc([N+](=O)[O-])cn1 showed a max response, negative = inhibition of -1.59%.
Compound O=C(O)c1c(CNCc2cccc(F)c2)c2ccccc2n1Cc1ccccc1 has a max response, negative = inhibition of 0.0489%.
CCc1ccc2c(c1)C1(NN=C(c3ccccc3)S1)C(=O)N2 (centres undefined) showed a max response, negative = inhibition of -24.1%.
Cc1ccc(Cn2c(=O)n(CCCC(=O)NCc3ccccc3Cl)c(=O)c3ccccc32)cc1 showed a max response, negative = inhibition of 3.97%.
O=C(CC1C(=O)N(c2ccccc2)C(=O)N1CCc1cccs1)Nc1ccc(F)cc1 (centres undefined) was tested, and the max response, negative = inhibition was 2.56%.
With CCC(=O)N1CCc2cc(Br)cc(S(=O)(=O)Nc3ccc(C)cc3C)c21 the max response, negative = inhibition was -1.34%.
Compound COc1ccc(N(C)C(=O)CCS(=O)(=O)c2cccc3nsnc23)cc1 has a max response, negative = inhibition of -4.91%.
O=C(CSc1nccn1C1CCCC1)Nc1cc(C(F)(F)F)ccc1Cl gave a max response, negative = inhibition of 9.92%.
For Brc1ccc2c(c1)NC(c1cccnc1)=NC(c1ccccc1)=N2, the max response, negative = inhibition was 2.72%.
For Cn1c(=O)cc(OCC(=O)N2CCN(c3ccccc3)CC2)c2ccccc21, the max response, negative = inhibition was 3.14%.
With O=C(/C=C/c1ccccc1)c1ccccc1O the max response, negative = inhibition was 9.27% and -2.28%.
Work on COc1ccccc1CNC(=O)C(Cc1ccccc1)NS(=O)(=O)c1ccc2c(c1)oc(=O)n2C (centres undefined) yielded a max response, negative = inhibition of -15.4%.
Work on Cc1cc(C)cc(NC(=O)Cn2c(=O)c3ccccc3n3nncc23)c1 yielded a max response, negative = inhibition of 4.51%.
O=C1CN(C(=O)Nc2ccccc2C(F)(F)F)C(c2ccccc2)c2c(sc3c2CCCC3)N1 (centres undefined) gave a max response, negative = inhibition of -8.71%.
Nc1ncc(S(=O)(=O)Nc2ccc(OC(F)(F)F)cc2)cn1 gave a max response, negative = inhibition of -3.7%.
For CCC(C)(C)n1nnnc1C(c1ccccc1OC)N1CCSCC1 (centres undefined), the max response, negative = inhibition was 1.47%.
For CC(C)c1ccc2c(c1)c(SC(C)(C)C)c(CC(C)(C)C(=O)O)n2Cc1ccc(Cl)cc1, the Potency was 7.94 µM (active) and the max response, negative = inhibition was 1.55%.
Compound Fc1ccc(CN2CCc3nc(Nc4ccccc4)ncc3C2)cc1F has a max response, negative = inhibition of -18.7%.
Compound CCOC(=O)c1csc(NC(=O)Nc2cccc(OC)c2)n1 has a max response, negative = inhibition of 8.19%.
CCOC(=O)c1c(NC(=O)c2cccs2)sc(C)c1C gave a max response, negative = inhibition of 6.07%.
With CC(C)c1cc(C(N)=O)c(NC(=O)c2cccc(COc3ccc(Br)cc3)c2)s1 the Potency was 5.01 µM (active).
O=C(Nc1ccc(Cl)c(Cl)c1)N1CC=C(c2ccccc2)CC1 was tested, and the Potency was 31.6 µM (active).
CCCCC(=O)Nc1nc(C)c(-c2csc(Nc3ccc(Cl)cc3)n2)s1 was tested, and the Potency was 7.94 µM (active).
COc1ccc(C(=O)Nc2nc(-c3ccc(S(=O)(=O)N4CCOCC4)cc3)cs2)cc1 showed a max response, negative = inhibition of -19.9%.
Cc1ccc(S(=O)(=O)n2nc(C)c(S(=O)(=O)N3CCCCCC3)c2C)cc1 gave a max response, negative = inhibition of -10.4%.
Work on CCN(CC)S(=O)(=O)c1ccc2c(c1)c(=O)c(C(=O)N1CCN(c3cccc(Cl)c3)CC1)cn2C yielded a max response, negative = inhibition of 15.1%.
O=C(Cn1cc(SCc2ccccc2)c2ccccc21)N1CCCCC1 showed a max response, negative = inhibition of -0.659%.
With CN1c2ccc(Cl)cc2-c2nc(SCC(=O)Nc3cc(F)ccc3F)ncc2S1(=O)=O the Potency was 12.6 µM (active).
With Cc1ccc(-c2nn(-c3ccccc3)cc2/C=N/NC(=O)c2ccc3c(c2)OCO3)cc1 the Potency was 25.1 µM (active).
In the case of O=C(Cn1ncc2c3ccccc3n(Cc3ccccc3)c2c1=O)NCc1ccccn1, the max response, negative = inhibition is reported as 20.3%.
COc1cc(NC(=O)CCNC(=O)Cn2ccc3ccccc3c2=O)cc(OC)c1OC gave a max response, negative = inhibition of -10.9%.
In the case of CN(C(=O)CSc1nc(C2CC2)nc2ccccc12)c1nc(-c2ccccc2)cs1, the Potency is reported as 3.16 µM (active).
Compound O=C(NCC1CCCO1)/C(=C\c1ccco1)NC(=O)c1ccccc1 (centres undefined) has a max response, negative = inhibition of -0.97%.
CCOc1cccc(C(=O)Nc2nnc(S(=O)(=O)N(C)c3ccc(C)cc3)s2)c1 gave a max response, negative = inhibition of -15.4%.
In the case of Cc1nn(C)cc1C(=O)NNC(=S)Nc1ccc(Cl)cc1, the max response, negative = inhibition is reported as -0.36%.
With CCOC(=O)c1ccc(NC2=CC(c3ccc(OCC)cc3)N(c3ccc(C(=O)OCC)cc3)C2=O)cc1 (centres undefined) the max response, negative = inhibition was -9.29%.
Cn1nnc2c(N3CCN(c4ccccc4)CC3)ncnc21 gave a max response, negative = inhibition of -1.23%.
CN(C)c1ccc(-n2cccc2/C=C2/SC(=Nc3ccc(F)cc3)NC2=O)cc1 was tested, and the Potency was 10 µM (active).
In the case of O=C(Nc1c(C(=O)N2CCN(c3ccc(F)cc3)CC2)oc2ccccc12)c1ccco1, the max response, negative = inhibition is reported as -12.7%.
COc1ccc(C(=O)Nc2ccccc2C(=O)N/N=C/c2ccccc2OC)cc1 was tested, and the Potency was 25.1 µM (active).
Work on CCOC(=O)c1cc2c(=O)n3ccccc3nc2n(Cc2ccco2)c1=NC(=O)c1ccc(F)cc1 yielded a max response, negative = inhibition of -18.9%.
Compound Cc1ccccc1NC(=O)Cn1c(=O)n(Cc2ccco2)c(=O)c2ccc(C(=O)NC3CCCC3)cc21 has a max response, negative = inhibition of 4.88%.
OC(COc1ccc2c(c1)CCC2)CN1CCN(c2cccc(Cl)c2)CC1 (centres undefined) gave a max response, negative = inhibition of 1.52%.
CCCCN1C(=O)c2[nH]nc(-c3ccccc3O)c2C1c1cccc(OCc2ccccc2)c1 (centres undefined) was tested, and the max response, negative = inhibition was -70.8%.
COc1ccc(CNC(=O)CSCc2nc(-c3ccccc3F)oc2C)cc1 was tested, and the max response, negative = inhibition was -2.99%.
In the case of CCc1nn(CC(=O)NCC(C)c2ccccc2)c(=O)c2cc3occc3n12 (centres undefined), the max response, negative = inhibition is reported as -11.2%.
Work on CCOc1ccccc1NC(=O)Cn1nnc(C(=O)Nc2ccc(C)c(C)c2)c1N yielded a max response, negative = inhibition of 0.467%.
In the case of COc1ccc(-c2nnc(SCc3cccnc3)o2)cc1, the max response, negative = inhibition is reported as 15.4%.
With COc1ccc(Cc2nnc(NC(=O)Cc3cccs3)s2)cc1 the Potency was 20 µM (active).
For Cc1ccc(S(=O)(=O)c2nc(-c3cccs3)oc2N2CCCCC2)cc1, the max response, negative = inhibition was 3.47%.
O=C1N(Cc2ccccc2)c2ccc(Cl)cc2C1(O)c1c[nH]c2ccccc12 (centres undefined) gave a max response, negative = inhibition of 18.9%.
COc1cccc(NC(=O)c2ccc(Cn3cc([N+](=O)[O-])cn3)o2)c1 showed a max response, negative = inhibition of 3.2%.
Work on Cc1ccc2nc(NC(=O)c3nc(SCc4ccccc4F)ncc3Cl)sc2c1 yielded a max response, negative = inhibition of 16.1%.
Compound C=CCNc1nnc(C)c2ccccc12 has a max response, negative = inhibition of -10.1%.
Cc1nn(Cc2ccc(F)cc2)c(C)c1NC(=O)c1cc(CC(C)C)on1 showed a max response, negative = inhibition of 2.49%.
Work on CCOc1ccc(N(CC)S(=O)(=O)N2CCCC(C(=O)NCc3ccc(SC)cc3)C2)cc1 (centres undefined) yielded a max response, negative = inhibition of 16%.
Compound O=C(CSc1nnc(Nc2ccccc2)s1)Nc1cccnc1Cl has a max response, negative = inhibition of -18%.
O=C(NCc1ccc(Cl)cc1)c1ccc2c(c1)nnn2C1CCCC1 showed a max response, negative = inhibition of -10.2%.
Compound O=C(CSc1nc(C2CC2)nc2ccccc12)Nc1ccc2c(c1)OCCO2 has a max response, negative = inhibition of 2.26%.
With CCn1c2ccccc2c2cc(NC(=O)COC(=O)c3cc(S(=O)(=O)N4CCCCC4)ccc3Cl)ccc21 the Potency was 6.31 µM (active).
In the case of O=C(COc1ccccc1Cl)Nc1ccc2nc(SCC(=O)N3CCCC3)sc2c1, the max response, negative = inhibition is reported as -3.05%.
In the case of Clc1ccccc1CSc1nnc(-c2ccco2)c(-c2ccco2)n1, the Potency is reported as 15.8 µM (active).
